Screening data: PubChem BioAssay, National Center for Advancing Translational Sciences (NCATS)
WRN inhibitor – inhibitors of human WRN helicase; Q14191; 0.46% of 360,000 active; WRN helicase unwinding, fluorescent forked duplex, kinetic; Potency, µM (top dose mostly 114 µM), inactives show top-dose activity change, negative = inhibition, actives largely listed as inhibitors; also: potency is read from the fitted curve at half-maximal effect; % is scaled to controls: 0 for no effect and ±100 for the full control effect; nearly all actives have a fitted effect of over 55% in size
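WRN at 20 nM final was preincubated with compound for 15 min at room temperature; reaction started with 100 nM forked duplex oligonucleotide carrying fluorophore and quencher plus 2 mM ATP (final). Unwinding followed kinetically by red fluorescence (ex 525/em 598 nm).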
Pol iota inh – blocks human DNA polymerase iota activity; Q9UNA4; Pol iota fluorescent replication assay, 10 min; Potency, µM (titrated, usually from 115 µM), for the others: at the highest dose activity, negative = inhibition, most hits filed as inhibitors; 1% of 390,000 active; also: potency is read from the fitted curve at half-maximal effect
Target sequence (Q9UNA4 whole entry, looked up): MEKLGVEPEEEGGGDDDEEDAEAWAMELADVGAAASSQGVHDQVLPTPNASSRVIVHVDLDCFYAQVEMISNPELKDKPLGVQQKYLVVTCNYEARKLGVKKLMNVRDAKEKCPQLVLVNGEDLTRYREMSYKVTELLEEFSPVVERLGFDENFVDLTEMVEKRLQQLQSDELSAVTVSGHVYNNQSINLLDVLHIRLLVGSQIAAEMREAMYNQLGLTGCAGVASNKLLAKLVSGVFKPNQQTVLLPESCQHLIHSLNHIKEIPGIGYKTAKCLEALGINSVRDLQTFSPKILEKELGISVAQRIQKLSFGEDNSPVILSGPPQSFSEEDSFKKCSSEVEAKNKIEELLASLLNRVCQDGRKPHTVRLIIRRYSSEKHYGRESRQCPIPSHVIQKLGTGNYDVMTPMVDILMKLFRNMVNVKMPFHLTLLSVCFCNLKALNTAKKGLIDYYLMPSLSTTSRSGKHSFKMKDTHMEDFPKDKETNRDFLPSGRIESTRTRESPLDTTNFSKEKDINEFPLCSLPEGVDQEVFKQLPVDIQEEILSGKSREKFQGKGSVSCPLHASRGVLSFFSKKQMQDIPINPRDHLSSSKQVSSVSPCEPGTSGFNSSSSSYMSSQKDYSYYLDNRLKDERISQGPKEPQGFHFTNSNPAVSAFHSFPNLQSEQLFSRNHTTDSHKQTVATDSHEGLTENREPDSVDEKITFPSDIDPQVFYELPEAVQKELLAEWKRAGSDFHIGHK
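Pol iota at 10 nM preincubated 15 min with compounds at room temperature; reaction started with fluorescent substrate, 50 nM final. Fluorescence read kinetically at 0 and 10 min; buffer-only wells as negative control.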
PI5P4K alpha inh – blocks human PI5P4K alpha kinase activity | PI5P4Kalpha enzyme, ADP-Glo luminescence, 60 min; stronger effect = lower value | max response, % | 1.2% of 330,000 active | AID 652105; active = max response of -50% or lower; inconclusive = between -30% and -50%; inactive = -30% or higher; also: value at the top dose of about 77 µM; % is scaled to controls: 0 for no effect and ±100 for the full control effect
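Reactions run in 0.038 M HEPES pH 7.4, 0.28 mM EGTA, 0.1% CHAPS and 5% DMSO, with PI5P4Kalpha, substrate, compound and 5 microM ATP final, one hour at room temperature. Readout is ADP-Glo luminescence.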
Pol kappa inh – blocks human DNA polymerase kappa activity; Q9UBT6; purified Pol kappa, fluorescent DNA synthesis assay, 10 min; Potency, µM (highest dose often 107 µM), inactives show at the top dose activity, negative = inhibition, most hits filed as inhibitors; 0.53% of 400,000 active; also: potency is read from the fitted curve at half-maximal effect; % is scaled to controls: 0 for no effect and ±100 for the full control effect
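Readout: fluorescence, taken kinetically at 0 and 10 min. Conditions: 10 nM Pol kappa, 15 min RT compound preincubation, 50 nM substrate final. Controls: enzyme-free buffer wells.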
Pol eta inh – blocks human DNA polymerase eta activity | AID 588591 | Potency, µM (series often up to 114 µM), inactives show at the highest dose activity change, negative = inhibition, most hits filed as inhibitors | 1.2% of 390,000 active | Q9Y253 | recombinant Pol eta, fluorescent DNA replication assay; also: potency is read from the fitted curve at half-maximal effect; % is scaled to controls: 0 for no effect and ±100 for the full control effect
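Pol eta (10 nM) was preincubated with compounds for 15 min at room temperature, after which fluorescent replication substrate (50 nM final) was added to start the reaction. Fluorescence was read kinetically at 0 and 10 min.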
Pol beta inh – DNA polymerase beta (human) inhibition. Pol beta primer extension/strand displacement, fluorescence kinetic. 1.3% of 340,000 active. Potency, µM (series often up to 114 µM), for the others: at the top dose activity change, negative = inhibition, usual class: inhibitors. P06746. AID 485314; also: potency is read from the fitted curve at half-maximal effect; % is scaled to controls: 0 for no effect and ±100 for the full control effect
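Values derive from four-parameter Hill fits of normalized kinetic data: reads at 0 and 10 min following addition of 50 nM substrate to 10 nM Pol beta preincubated 15 min with compound.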
* hit, by the source's call; ? = inconclusive; nt = no result shown; [ ] = remark or other dose. An excerpt weighted towards active compounds, which were near 2.8% of everything screened. Unless noted, calls follow the shape of the dose curve; as a rule, active = well fitted curve in the direction sought with a large enough effect; inconclusive = small, poorly fitted or top-dose-only effect, or another doubt; inactive = no such curve, though single readings can be large; an effect the other way counts as inactive or inconclusive.

SMILES	WRN inhibitor	Pol iota inh	PI5P4K alpha inh	Pol kappa inh	Pol eta inh	Pol beta inh
Cc1ccc(S(=O)(=O)N2CCCC2C(=O)OCc2ccccc2)cc1 (centres undefined)	-21.3%	8.4%	-3.8	-6.3%	-20.2%	-0.8%
CC(=O)N1CCc2cc(Br)cc(S(=O)(=O)N3CCC(C)CC3)c21	nt	-4.9%	nt	-1.4%	-9.1%	57.8%
Cc1nc(N2CCC(C)CC2)c2c(C)c(C(=O)Nc3ccc4c(c3)OCCO4)sc2n1	-5.4%	13.4%	9.9	-3.0%	-24.5%	-4.4%
CO/S(=N\S(=O)(=O)c1ccc(Cl)cc1)c1ccc([N+](=O)[O-])cc1 (centres undefined)	nt	nt	nt	-4.7%[60.1 µM]	nt	nt
COC(=O)c1sc(NC(=S)NNC(=O)c2c(Br)c(C)nn2C)c(C(=O)OC)c1C	-18.0%	?	?	-35.5%	50.1µM*	22.4µM*
Cc1cc(C)n2c(=S)[nH]nc2n1	56.2µM*	3.4%	-75.9*	-13.9%	-1.2%	10.8%
Cc1oc(-c2ccccc2F)nc1CS(=O)CC(=O)NCc1ccc(Cl)cc1 (centres undefined)	4.3%	32.0%	-1.6	0.0%	-17.8%	-2.9%
COC(=O)c1ccc(CSc2nc3sc(C(=O)O)c(C)c3c(=O)[nH]2)cc1	-17.8%	-16.2%	-24.4	-0.3%	-10.0%	-0.4%
Cn1c(=O)n(-c2ccc(Br)cc2F)c(=O)c2sc3ccccc3c21	nt	37.0%	nt	-10.5%	-16.5%	1.4%
COc1cc(/C=C2\SC(=O)N(c3ccc(Cl)cc3)C2=O)cc([N+](=O)[O-])c1O	?	6.31µM*	-51.1*	?	-14.6%	56.2µM*
CC(C)(C)C1CCc2c(sc(NC(=O)c3cccc(Cl)c3)c2C(=O)NCc2ccco2)C1 (centres undefined)	nt	-16.2%	nt	-2.8%	-18.6%	0.1%
CC(C)(C)c1csc(NC(=O)c2cccs2)n1	0.9%[57.1 µM]	2.3%	-8.7	-8.0%	?	-6.9%
CCO/C(=C/c1sc2ccc(OC)cc2[n+]1CCCS(=O)(=O)[O-])CC	-3.8%	-16.0%	1.1	-12.8%	-2.5%	-1.0%
COc1ccc(S(=O)(=O)N2CCN(c3ccccc3F)CC2)cc1-c1noc(C)n1	nt	88.3%	nt	-16.9%	-14.3%	8.91µM*
Cc1cc(C)c2nc(-c3ccccn3)cc(C(=O)NCc3ccco3)c2c1	?	?	?	?	?	39.8µM*
Cc1c(C(=O)NCc2cccc(Br)c2)oc2ccc3c(c12)C(=O)CC(C)(C)O3	nt	79.4µM*	nt	?	nt	7.8%
Cc1nc2c(O)c3c(c(O)c2nc1C)C1C=CC3CC1	-19.0%	14.1µM*	5.2	-5.0%	2.2%	nt
Cc1cc2c(C)nc(N/N=C/c3ccc([N+](=O)[O-])cc3)nc2o1	-25.6%[11.6 µM]	35.5µM*	-5.5	-13.1%	?	-19.1%
Cc1nc2cc(-c3ccccc3)nn2c(C)c1CCC(=O)NCc1cccc(Cl)c1	nt	12.6%	nt	-3.8%	-7.2%	2.6%
N#CC1=C(N)Oc2n[nH]c(-c3cccs3)c2C1C1CCCCC1 (centres undefined)	-14.3%	8.1%	?	-8.8%	-3.0%	-2.5%
COc1ccc(C(C(=O)Nc2c(C)cccc2C)n2c(=O)c(-c3ccco3)nc3ccccc32)cc1 (centres undefined)	-4.0%	nt	?	nt	nt	nt
CSCCC(NS(=O)(=O)c1ccc(C)c(C(=O)O)c1)C(=O)O (centres undefined)	1.0%[11.6 µM]	-22.2%	0.4	-14.6%	?	25.1µM*
Nn1cnnc1N/N=C/c1ccccc1C(F)(F)F	10.4%	?	6.4	-4.2%	-1.9%	26.4%
CC1=Nc2ccc(C)cc2/C1=C/c1c(N)n2oc(C)cc2nc1=O	-12.2%	?	-2.8	-14.0%	-9.6%	?
Cc1nn2c3c(cnc2c1-c1ccc(F)cc1)C(=O)CC(c1ccccc1)C3 (centres undefined)	nt	0.0%	nt	-3.2%	-7.7%	17.4%
SMILES	WRN inhibitor	Pol iota inh	PI5P4K alpha inh	Pol kappa inh	Pol eta inh	Pol beta inh
CC(C)c1ccc(S(=O)(=O)/N=C2\C=C(NS(=O)(=O)c3ccccc3)C(=O)c3ccccc32)cc1	?	?	-67.8*	-20.2%	79.4µM*	?
CC1(C(=O)O)CCC(C(=O)NC2CCCCC2)C1(C)C (centres undefined)	-10.6%	28.9%	nt	-8.2%	-6.7%	89.1µM*
CCOc1ccc(C(=O)Nc2ccc(N3CCN(C(=O)c4ccco4)CC3)cc2)cc1Br	?	25.1µM*	3.0	-9.1%	?	nt
N#CC1=C(N)Oc2n[nH]c(-c3cccnc3)c2C1c1cc(F)ccc1F (centres undefined)	-11.8%	37.8%	-54.2*	-0.1%	-12.2%	7.3%
O=C(N/N=C/C=C/c1ccco1)C(O)c1ccccc1 (centres undefined)	-27.2%	12.6µM*	nt	?	50.1µM*	nt
Cc1nc(-c2ccc(S(=O)(=O)N(Cc3ccccc3)C(C)C)cc2)co1	nt	-7.1%	nt	-4.6%[60.1 µM]	?	2.1%
O=C(CSc1nnc(-c2ccco2)o1)c1ccccc1	-8.5%	-7.5%	nt	-10.0%	5.1%	39.8µM*
COc1cc(/C=C(\C#N)C(=O)Nc2nnc(C(F)(F)F)s2)ccc1OCc1ccc(C(F)(F)F)cc1C(F)(F)F	nt	nt	nt	6.7µM*	nt	nt
COc1cc(/C=C/C(=O)O)cc(S(=O)(=O)Nc2ccccc2Cl)c1OC	?	2.4%	-29.3	-8.5%	-9.8%	34.1%
CCc1nn(CC(=O)N2CCN(c3cccc(C)c3C)CC2)c(=O)c2cc3occc3n12	nt	-6.5%	nt	-8.4%	-10.0%	-12.1%
Cc1ccc(OCC(=O)NNC(=O)c2cc3ccccc3o2)cc1C	-19.5%	?	9.0	?	?	28.2µM*
Cc1ccc(NC(=O)CSc2nc(-c3cccs3)nc3cc(=O)[nH]n23)cc1	nt	?	nt	-34.0%	79.4µM*	31.6µM*
C1=CN2CC=Cc3cc(/C=C/c4ccnc5ccccc45)cc(c32)C1	nt	79.4µM*	nt	?	nt	nt
COc1ccccc1OCCOc1ccc(/C=C2/C(=N)N3OC(C)=CC3=NC2=O)cc1OC	?	4.5%	-7.3	-17.6%	3.98µM*	4.2%
O=S1(=O)N=C(SCCO)c2ccccc21	4.1%	-10.1%	-14.6	-6.2%	-0.9%	24.0%
Oc1c(Br)cc(/C=N/NC(=S)NCc2ccco2)cc1Br	-18.5%	-11.5%	-74.5*	-16.2%	-12.9%	?
COc1ccc2nnc(-c3ccccc3)n2n1	-15.1%[11.6 µM]	89.1µM*	nt	-18.5%	-1.9%	-1.0%
S=c1[nH]nc(Nc2cccc3ccccc23)s1	?	34.9%	-73.8*	-16.0%	-10.8%	31.9%
COc1ccc(N2C(=O)/C(=C\c3ccco3)N=C2SCC(=O)N(C(C)C)C(C)C)cc1Cl	3.2%	5.2%	0.3	-11.2%	-9.9%	56.2µM*
O=C(Nc1cccc(C(=O)OCc2cc(=O)n3ccsc3n2)c1)c1ccc(F)cc1	nt	-8.5%	nt	-9.4%[60.1 µM]	-0.1%	3.8%
COc1cccc(C(=O)NN2CC(O)=C(c3nc(C)cs3)C2=N)c1	-6.2%	10.0%	-0.3	-2.3%	?	0.3%
CCCCN(CCCC)S(=O)(=O)c1ccc(NC(=O)Cc2cccs2)cc1	-4.9%[11.6 µM]	50.1µM*	nt	?	79.4µM*	?
CCCN(CC(=O)Nc1ccccc1C)C(=O)Cc1coc2cc(C)ccc12	-28.9%	?	-26.0	-14.6%	?	39.8µM*
